# Results taken from PubChem BioAssay AID602292 (National Center for Advancing Translational Sciences (NCATS), 2012).
# About 380 (29%) of roughly 1,300 compounds were called active. About 37% were inconclusive and are not listed. Calls follow the shape of the dose curve; as a rule, active = well fitted inhibition curve with a large enough effect; inconclusive = small, poorly fitted or top-dose-only effect; inactive = flat fitted curve, though single readings scatter. The list shows a part of the results. Entries that show only a call come without a potency.
# Target: Thyrotropin receptor (Homo sapiens) (UniProt P16473)
# Sequence (P16473 whole entry, looked up): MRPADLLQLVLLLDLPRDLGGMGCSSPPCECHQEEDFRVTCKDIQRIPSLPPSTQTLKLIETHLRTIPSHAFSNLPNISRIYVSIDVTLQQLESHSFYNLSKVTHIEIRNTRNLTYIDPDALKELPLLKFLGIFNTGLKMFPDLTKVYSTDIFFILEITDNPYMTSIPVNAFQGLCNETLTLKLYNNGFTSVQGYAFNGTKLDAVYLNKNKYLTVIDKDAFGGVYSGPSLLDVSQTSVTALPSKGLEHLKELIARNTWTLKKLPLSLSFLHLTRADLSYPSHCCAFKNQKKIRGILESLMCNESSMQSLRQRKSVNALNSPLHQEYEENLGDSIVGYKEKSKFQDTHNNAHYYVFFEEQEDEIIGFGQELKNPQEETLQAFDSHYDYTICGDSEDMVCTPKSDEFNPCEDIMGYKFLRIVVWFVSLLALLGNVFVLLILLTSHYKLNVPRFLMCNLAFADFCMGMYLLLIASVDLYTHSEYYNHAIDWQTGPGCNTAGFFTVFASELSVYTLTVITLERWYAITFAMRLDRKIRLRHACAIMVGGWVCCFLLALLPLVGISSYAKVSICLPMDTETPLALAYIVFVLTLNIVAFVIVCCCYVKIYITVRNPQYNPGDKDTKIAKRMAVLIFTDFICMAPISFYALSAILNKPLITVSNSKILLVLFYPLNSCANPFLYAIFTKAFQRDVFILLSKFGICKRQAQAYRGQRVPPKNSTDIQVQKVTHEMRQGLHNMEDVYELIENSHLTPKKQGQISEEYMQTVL
# Test: qHTS for antagonists of the Thyroid Stimulation Hormone Receptor: Hit Validation in Primary Screen; also: nearly all actives have a fitted effect of over 80% in size
# Settings: TSHR-expressing cells, cAMP antagonist mode; series mostly up to 58 µM
# How it was run: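 TSHR-expressing cells were pretreated with compound, then stimulated with TSH at EC80 (4nM final) for 2 hours at 37 deg C. Cellular cAMP measured by competitive HTRF (anti-cAMP cryptate, cAMP-d2) after 30 min at room temperature.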
# Potency is read from the fitted curve at half-maximal effect.
row,SMILES,Potency
1,COc1ccc(Br)cc1/C=N/NC(=O)CN1CCCCC1,inactive
2,CSC1=NSC2=NC(=O)/C(=C\c3coc4ccccc4c3=O)C(=N)N12,2.69 µM (active)
3,O=C1C(SCCO)=C(SCCO)C(=O)c2ccccc21,3.38 µM (active)
4,Cc1[nH]n(-c2ccccc2)c(=O)c1N=Nc1c(O)cc(S(=O)(=O)N(C)C)c2ccccc12,8.49 µM (active)
5,O=[N+]([O-])c1c(Nc2cccc(O)c2)cc(Cl)c2nonc12,10.7 µM (active)
6,O=c1cc(C(F)(F)F)[nH]c2ccc(OC(F)(F)F)cc12,9.53 µM (active)
7,CC(=O)N1c2ccc(S(=O)(=O)N(C)CC(=O)N(C)Cc3ccccc3)cc2CC1C (stereo not given),inactive
8,O=C(NCCc1ccccc1)c1cccnc1N1CCCCCC1,inactive
9,CCn1nc(C)cc1-c1nnc(Sc2ncc([N+](=O)[O-])s2)n1C,15.1 µM (active)
10,Cc1c(C(=O)OC/C(O)=C(\C#N)c2nc3ccccc3[nH]2)oc2ccc(Br)cc12,inactive
11,Nc1ncc(Br)cc1S(=O)(=O)Nc1cc(C(F)(F)F)cc(C(F)(F)F)c1,12 µM (active)
12,O=C(Nc1nnc(C2CC2)s1)c1ccc(Cl)c(S(=O)(=O)N2CCc3ccccc3C2)c1,3.79 µM (active)
13,Cc1cccc(OCCCCc2c(C)n[nH]c2C)c1C,30.1 µM (active)
14,CCOC(=O)c1c(NC(=O)/C=C/C(=O)O)sc(C)c1-c1ccc(Cl)cc1,21.3 µM (active)
15,COC(=O)c1nc2n(n1)C(c1cccc(Cl)c1)C1=C(CCCC1=O)N2 (stereo not given),inactive
16,Cc1ccc(Cl)cc1NC(=O)c1cc2ccccc2cc1O,3.79 µM (active)
17,CSCCCNC(=O)c1ccc(OC2CCN(C(=O)c3cccnc3)CC2)cc1,inactive
18,Cc1ccc(C(=O)N2c3ccccc3N(Cc3ccccc3)C(=O)C2(C)C)cc1,16.9 µM (active)
19,Cc1cc(C)cc(C(=O)NC(CC(N)=O)c2ccc(NCCN3CCCC3)c([N+](=O)[O-])c2)c1 (stereo not given),inactive
20,Cc1cc(C)c2oc(C(=O)Nc3ccc(S(=O)(=O)Nc4nccc(C)n4)cc3)cc(=O)c2c1,inactive
21,O=C(Nc1nc(-c2ccccc2)cs1)c1ccccc1NS(=O)(=O)c1ccc(F)cc1,3.38 µM (active)
22,Cc1ccccc1N1CCN(C2CCCN(C(=O)c3cnsn3)C2)CC1 (stereo not given),inactive
23,COc1ccc(C2c3ccc(O)cc3Oc3ncn(Cc4ccco4)c(=N)c32)cc1 (stereo not given),inactive
24,CS(=O)(=O)N(Cc1ccccc1)c1ccc(C(=O)N2CCN(c3cccc(Cl)c3)CC2)cc1,inactive
25,Cc1cc(C)cc(OC(C)C(=O)NCCCn2ccnc2)c1 (stereo not given),inactive

row,SMILES,Potency
1,O=C(Oc1c(Br)cc([N+](=O)[O-])cc1Br)c1cccnc1,4.26 µM (active)
2,O=C(Nc1cccc2ccccc12)c1ccccc1,inactive
3,OCCSc1nnc(Nc2ccccc2)s1,inactive
4,COc1ccc(-n2c(SCC(=O)Nc3cc(C)on3)nc3c(c2=O)SCC3)cc1OC,inactive
5,CCc1cc2c(NCc3ccccc3)nc(C)nc2s1,23.9 µM (active)
6,CS(=O)(=O)N(CC(=O)N1CCOCC1)c1cccc(F)c1,inactive
7,Cc1nn(Cc2ccc(Cl)cc2)c(C)c1NC(=O)c1noc2c1CCc1ccccc1-2,16.9 µM (active)
8,Cc1ccc(N2C(=O)C3C4C=CC(CC4)C3C2=O)cc1Cl (stereo not given),inactive
9,O=C(c1ccco1)N1CCN(c2ncnc3c2nnn3Cc2ccccc2Cl)CC1,30.1 µM (active)
10,O=C(O)c1ccc(S(=O)(=O)N(Cc2ccccc2)Cc2ccccc2)cc1,inactive
11,COc1ccc(CN(C)C(=O)COC(=O)c2ccc(-c3ccccc3)cc2)c(OC)c1OC,23.9 µM (active)
12,COC(=O)c1ccc(/C(O)=C(\C#N)c2nc3ccccc3s2)cc1,15.1 µM (active)
13,CC1=N/C(=C\c2ccc([N+](=O)[O-])cc2)C(=O)N1c1ccc(Cl)cc1,inactive
14,CC(=O)Nc1ccc(S(=O)(=O)Nc2c(NC3CCCCC3)c3ccccc3oc2=O)cc1,inactive
15,O=C(Nc1ccc2oc(-c3ccccc3F)nc2c1)c1ccc2c(c1)OCCO2,30.1 µM (active)
16,CN(C)c1nc(=S)nc(NCc2ccccc2)[nH]1,inactive
17,O=C(Nc1ccc(Cl)c(Cl)c1)c1cccc(S(=O)(=O)NCc2cccnc2)c1,13.5 µM (active)
18,Cc1ccc(CN2C(=O)c3ccccc3Sc3ccc(C(=O)NCCN4CCOCC4)cc32)cc1,inactive
19,CC1CC(=O)N(c2ccc(C(C)C)cc2)C(=O)C1,inactive
20,Cc1ccc(Sc2ncccc2NC(=O)c2ccccc2Cl)cc1,inactive
21,CCCC(=O)OCCNc1cc(Sc2nc3ccccc3[nH]2)c2nonc2c1[N+](=O)[O-],23.9 µM (active)
22,Cc1ccc(S(=O)(=O)N(Cc2ccccc2)c2ccccc2C(=O)N2CCCCC2)cc1,inactive
23,Cc1onc(-c2ccccc2)c1NC(=O)N(Cc1ccccc1)C(C)C,inactive
24,CCOP(=O)(Cc1ccc(C(C)(C)CC(C)=O)o1)OCC,inactive
25,Nc1c(C(=O)NCc2ccc3c(c2)OCO3)nnn1CC(=O)Nc1ccc(Br)cc1,inactive

row,SMILES,Potency
1,COc1cccc(OC)c1C(=O)Nc1sc2c(c1C#N)CCC2,inactive
2,CC(C)Cc1nc2oc3c(Cl)ncnc3c2c2c1CCC2,23.9 µM (active)
3,COC(=O)c1sc(-c2ccc(Cl)cc2)cc1NC(=O)/C=C/C(=O)O,30.1 µM (active)
4,COCc1c(C(=O)Nc2cccc(S(=O)(=O)N3CCCCC3)c2)oc2ccccc12,inactive
5,Cc1cccc(NC(=O)CCN2CCN(C)CC2)c1,inactive
6,CCCCNC(=O)CC1C(=O)N(Cc2ccccc2)C(C)c2nc3ccccc3n21 (stereo not given),inactive
7,CCCn1c(COc2ccccc2OC)nc2ccccc21,inactive
8,CCN(CC)S(=O)(=O)c1cccc(C(=O)Nc2nc3cc4c(cc3s2)OCCO4)c1,21.3 µM (active)
9,O=C(NCCc1ccc(Cl)cc1Cl)c1cc([N+](=O)[O-])c[nH]c1=O,16.9 µM (active)
10,CSc1nc(N)nc(SCC(=O)Nc2ccc(Cl)cc2)c1C#N,30.1 µM (active)
11,COc1ccc(/C=C/C(=O)N2CCN(C)CC2)cc1OC,inactive
12,CCC(=O)OCCNc1cc(Sc2nc3ccccc3[nH]2)c2nonc2c1[N+](=O)[O-],23.9 µM (active)
13,CC(C)(C)OC(=O)N1CCC(CC2CC(c3cccc(Br)c3)=NO2)(C(=O)NCC2CCCCC2)CC1 (stereo not given),inactive
14,COc1ccc(CC(=O)Nc2cccc(-c3nnc(-c4cccc(C)c4)o3)c2)cc1OC,4.26 µM (active)
15,O=C1S/C(=C\c2ccc(O)c([N+](=O)[O-])c2)C(=O)N1c1ccccc1Cl,9.53 µM (active)
16,CC(C)Cc1ccc(C(C)C(=O)Nc2nccs2)cc1 (stereo not given),inactive
17,Nc1nc(SCC(=O)NCC2CCCO2)[nH]c(=O)c1NC(=O)c1ccc(F)c(F)c1 (stereo not given),inactive
18,CC(C)C(=O)Nc1c(-c2ccc(Cl)cc2)c(=O)c2ccccc2n1C,inactive
19,Cc1ccc(NC(=O)Cn2ncc3c([nH]c4ccccc43)c2=O)cc1Cl,inactive
20,COc1cccc(CN(C)C(=O)CNC(=O)c2ccc(-c3ccccc3)cc2)c1OC,26.9 µM (active)
21,COc1ccccc1N1CCN(C(=O)CCC(=O)N2CCN(c3ccc(F)cc3)CC2)CC1,inactive
22,COC(=O)CN1C(=O)COc2ccc(S(=O)(=O)N3CCCC3)cc21,inactive
23,CN(c1ccccc1)S(=O)(=O)c1ccc(NC(=O)c2nc(S(C)(=O)=O)ncc2Cl)cc1,21.3 µM (active)
24,CC1CCCCN1C(=O)CSCC(=O)Nc1nc(-c2cccs2)cs1 (stereo not given),30.1 µM (active)
25,c1ccc(CNc2ncnc3scc(-c4cccs4)c23)nc1,21.3 µM (active)

row,SMILES,Potency
1,CC(=O)c1c(O)cc(O)c(C(C)=O)c1O,30.1 µM (active)
2,CC(=O)N(C1=C(Cl)C(=O)c2ccccc2C1=O)C1CCCCC1,30.1 µM (active)
3,O=C1OC(CC(=O)N(Cc2nnc(-c3ccc(Cl)cc3)o2)C2CC2)c2ccccc21 (stereo not given),inactive
4,CC(=O)N1c2ccc(S(=O)(=O)NCCC(=O)Nc3cccc(Cl)c3)cc2CC1C (stereo not given),inactive
5,CN(C)/C=C(/C(=O)c1ccc(Cl)cc1)S(=O)(=O)c1ccc(Cl)cc1,inactive
6,N#Cc1nc(Cc2cccc3ccccc23)oc1NCc1ccc2c(c1)OCO2,inactive
7,CNC(=S)n1cnc(N)n1,inactive
8,CCc1nnc(NC(=O)c2ccc(Cl)c(S(=O)(=O)N3CCc4ccccc43)c2)s1,7.57 µM (active)
9,CCN(CC)c1ccc(NC2=C(Cl)C(=O)c3ccccc3C2=O)cc1,23.9 µM (active)
10,O=C(/C=C/c1cccc(Cl)c1)c1ccc([N+](=O)[O-])o1,26.9 µM (active)
11,O=C(c1cc(COc2cccc3cnccc23)on1)N1CCCC(CCCO)C1 (stereo not given),13.5 µM (active)
12,O=C(O)c1ccc(NC2=C/C(=N/S(=O)(=O)c3ccccc3)c3ccccc3C2=O)cc1,21.3 µM (active)
13,CC1=CC(=O)C(C(C)C)=C/C1=N/OS(=O)(=O)c1ccccc1,8.49 µM (active)
14,CCNC(=O)c1ccccc1NC(=O)C1CC(=O)N(C(C)C)C1 (stereo not given),inactive
15,Cc1cccc2c1-c1sc(C(=O)NCCCN3CCCC(C)C3)cc1CO2 (stereo not given),inactive
16,CCc1ccc(N/C(SCc2cccc(F)c2)=C(/C#N)C(=O)NCc2ccco2)cc1,inactive
17,Cc1cccc(NC(=S)NCC(C)CSc2ccc(Cl)cc2)c1 (stereo not given),30.1 µM (active)
18,COc1cccc(CNC(=O)CCCC(=O)NC(C)CCc2ccccc2)c1 (stereo not given),inactive
19,Cc1ccc(/C=N/n2c(COc3ccccc3)n[nH]c2=S)s1,inactive
20,Cc1ccccc1-n1sc2cc(F)ccc2c1=O,19 µM (active)
21,CC(=O)N(C)c1ccc(N=NC2C(=O)N(C(N)=S)N=C2C)cc1 (stereo not given),inactive
22,COc1ccc2[nH]c3c(NCCC4=CCCCC4)ncnc3c2c1,4.78 µM (active)
23,COc1ccc(/C=C/C(=O)c2ccc(NS(=O)(=O)c3ccc(C)cc3)cc2)cc1O,23.9 µM (active)
24,CC1=CCC2C(=O)N(c3ccc(C(=O)Nc4ccccc4Cl)cc3)C(=O)C2C1 (stereo not given),inactive
25,Cc1cc(C)c(C2=NOC3C4CCC(C4)C23)c(C)c1 (stereo not given),inactive
